Data from PubChem BioAssay (NCI).
About 83,000 compounds went through this panel and 20% of them were active in at least one assay; those are over-represented in the sample as a whole.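 96-well plates, one dose, 48 hours. Percent growth reported; active if below 10.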 Values without a mark were called inactive. Activity calls are given as the source filed them.

Test system: BT-549 breast
Assay: NCI-60 one-dose screen, 48 h (100 = growth as untreated, 0 = no growth, -100 = all killed)
Details: 10 µM unless noted

Compound | growth
C=C(C)[C@@H]1CC[C@]2(C(=O)NS(=O)(=O)c3ccccc3)CC[C@]3(C)[C@H](CC[C@@H]4[C@@]5(C)CC[C@H](OC(=O)NS(=O)(=O)c6ccccc6)C(C)(C)[C@@H]5CC[C@]43C)[C@@H]12 | -0.983% (active)
O=[N+]([O-])c1ccc(N/N=C/c2ccccc2O)nc1 | 47.8%
CN1C(=O)N(C)C2C1NN=c1s/c(=C\c3ccc(C(F)(F)F)cc3)c(=O)n12 (stereo not given) | 50.4%
CC(C)c1ccc(-c2cnc3nonc3n2)cc1 | 7.62% (active)
COc1ccc(N=C2CSc3nnc(-c4cc(F)c(Cl)cc4Cl)n3N2)cc1 | -21.2% (active)
O=C1C=CN2C(=O)CC=CC2[C@@H]1O (stereo not given in full) | 102%
CCCNCCC(C)=O | 106%
CN(C)c1ccc(/C=C\c2cccc[n+]2C)cc1 | 20.1%
COc1cccc(NC(=O)OC(C)C)c1 | 103%
COC(=O)c1ccc2c(c1)nc(-c1ccc(Cl)cc1)n2-c1cc(C(C)(C)C)[nH]n1 | 43.9%
Cc1ccc(Nc2cc(Cl)c([N+](=O)[O-])cc2[N+](=O)[O-])cc1 | 31.3%
CCOC(=O)c1cc(C(=O)OCC)c(C)nc1C | 115%
O=C(Nc1cccc(C2=NCCN2)c1)c1ccc(N=Nc2ccc(C(=O)Nc3cccc(C4=NCCN4)c3)cc2)cc1 | 69.1%
Cc1c(C(=O)CCl)c(=O)n(-c2ccccc2)n1C | 61.2%
O=C1/C=C/[C@@H](O)[C@@H]2C[C@@H](O)C[C@H]2/C=C/CCC[C@H]([C@@H](O)CO)O1 | 75.8%
CC(=O)N1N=C(C2C(=O)N(C)C(=O)N(C)C2=O)CC1c1ccccc1C(=O)O (stereo not given) | 91.8%
Cn1c(=O)c2c(nc(N/N=C/c3ccccc3Cl)n2C)n(C)c1=O | 102%
O=C1Nc2ccc(Cl)cc2/C1=C\c1c(-c2ccc(F)cc2)nc2ccccn12 | 15.7%

Compound | growth
O=C(O/C(=C/c1ccccc1)C(F)(F)F)c1ccccc1 | 105%
COC(=O)c1ccc2c(c1)nc(-c1cc3ccccc3[nH]c1=O)n2-c1cc(C(C)(C)C)[nH]n1 | 54.6%
O=c1c2cc(Br)cc(Br)c2nc(-c2ccc(Cl)cc2)n1/N=C/c1cccc(F)c1 | 74.4%
CCOC(=O)Nc1ccc2nc(N3CCCCCC3)sc2c1 | 65.7%
COC(=O)CSc1ccc(Cl)cc1 | 105%
COc1ccc(C(=O)N2N=C(c3ccc(F)cc3)CC2c2cn(-c3ccccc3)nc2-c2ccccc2)cc1 (stereo not given) | 77.3%
N=c1nc(N2CCCCC2)cc(N)n1O | 106%
COc1ccc(C2NC(=O)c3cc4c(cc3N2)OCO4)cc1 (stereo not given) | 59.1%
O=C1OCC2=C1C(c1ccccc1)c1cc3c(cc1N2CCO)OCO3 (stereo not given) | 43.9%
COc1ccc(/C=C/c2nc(NCCCN(C)C)c3ccccc3n2)cc1 | 47.3%
c1ccc(CCn2cccc2)nc1 | 106%
Fc1ccc(-c2nc(-c3ccc(-c4nc5ccc(F)cc5[nH]4)cc3)no2)cc1 | 60.1%
N=C(N)c1ccc(NCCNc2ccc(C(=N)N)cc2)cc1 | 133%
COc1ccc(CC2c3cc(OC)c(OC)cc3CC[N+]2(C)CCC(=O)OCCCCCOC(=O)CC[N+]2(C)CCc3cc(OC)c(OC)cc3C2Cc2ccc(OC)c(OC)c2)cc1OC (stereo not given) | 103%
C=CCN(CC#N)CC=C | 116%
O=C1Nc2ccccc2/C1=C\c1nc(C2CCN(S(=O)(=O)c3ccc(F)cc3)CC2)n2ccccc12 | 2.09% (active)
COc1ccc(Nc2nc(N)nc3c(=O)[nH]ccc23)cc1 | 102%

Test system: MDA-MB-435 melanoma
Assay: as above
Details: 10 µM unless noted

Compound | growth
N/N=C(\C(=N\N)c1ccccc1)c1ccccc1 | 103%
C=C(C)[C@@H]1CC[C@]2(C(=O)NS(=O)(=O)c3ccccc3)CC[C@]3(C)[C@H](CC[C@@H]4[C@@]5(C)CC[C@H](OC(=O)NS(=O)(=O)c6ccccc6)C(C)(C)[C@@H]5CC[C@]43C)[C@@H]12 | 12.8%
O=[N+]([O-])c1ccc(N/N=C/c2ccccc2O)nc1 | 46.8%
CN1C(=O)N(C)C2C1NN=c1s/c(=C\c3ccc(C(F)(F)F)cc3)c(=O)n12 (stereo not given) | -52.1% (active)
CC(C)c1ccc(-c2cnc3nonc3n2)cc1 | 23.7%
COc1ccc(N=C2CSc3nnc(-c4cc(F)c(Cl)cc4Cl)n3N2)cc1 | -45.6% (active)
O=C1C=CN2C(=O)CC=CC2[C@@H]1O (stereo not given in full) | 124%
CCCNCCC(C)=O | 94.7%
O=C(Cc1ccc([N+](=O)[O-])cc1)Oc1ccccc1 | 122%
COC(=O)c1ccc2c(c1)nc(-c1ccc(Cl)cc1)n2-c1cc(C(C)(C)C)[nH]n1 | -12.3% (active)
Cc1ccc(Nc2cc(Cl)c([N+](=O)[O-])cc2[N+](=O)[O-])cc1 | 10.2%
CCOC(=O)c1cc(C(=O)OCC)c(C)nc1C | 105%
Cc1c(C(=O)CCl)c(=O)n(-c2ccccc2)n1C | 40%
O=C1/C=C/[C@@H](O)[C@@H]2C[C@@H](O)C[C@H]2/C=C/CCC[C@H]([C@@H](O)CO)O1 | 83%
CC(=O)N1N=C(C2C(=O)N(C)C(=O)N(C)C2=O)CC1c1ccccc1C(=O)O (stereo not given) | 102%
Cn1c(=O)c2c(nc(N/N=C/c3ccccc3Cl)n2C)n(C)c1=O | 109%
O=C1Nc2ccc(Cl)cc2/C1=C\c1c(-c2ccc(F)cc2)nc2ccccn12 | -34.5% (active)
O=C(O/C(=C/c1ccccc1)C(F)(F)F)c1ccccc1 | 107%

Compound | growth
COC(=O)c1ccc2c(c1)nc(-c1cc3ccccc3[nH]c1=O)n2-c1cc(C(C)(C)C)[nH]n1 | 46.4%
O=c1c2cc(Br)cc(Br)c2nc(-c2ccc(Cl)cc2)n1/N=C/c1cccc(F)c1 | 78.8%
CCOC(=O)Nc1ccc2nc(N3CCCCCC3)sc2c1 | 7.4% (active)
COC(=O)CSc1ccc(Cl)cc1 | 107%
COc1ccc(C(=O)N2N=C(c3ccc(F)cc3)CC2c2cn(-c3ccccc3)nc2-c2ccccc2)cc1 (stereo not given) | 62.5%
N=c1nc(N2CCCCC2)cc(N)n1O | 107%
COc1ccc(C2NC(=O)c3cc4c(cc3N2)OCO4)cc1 (stereo not given) | -41.6% (active)
O=C1OCC2=C1C(c1ccccc1)c1cc3c(cc1N2CCO)OCO3 (stereo not given) | 2.96% (active)
COc1ccc(/C=C/c2nc(NCCCN(C)C)c3ccccc3n2)cc1 | -57.9% (active)
c1ccc(CCn2cccc2)nc1 | 114%
Nc1cc(C(=O)O)cc(C(=O)O)c1 | 108%
Fc1ccc(-c2nc(-c3ccc(-c4nc5ccc(F)cc5[nH]4)cc3)no2)cc1 | 68.2%
N=C(N)c1ccc(NCCNc2ccc(C(=N)N)cc2)cc1 | 105%
COc1ccc(CC2c3cc(OC)c(OC)cc3CC[N+]2(C)CCC(=O)OCCCCCOC(=O)CC[N+]2(C)CCc3cc(OC)c(OC)cc3C2Cc2ccc(OC)c(OC)c2)cc1OC (stereo not given) | 96.7%
C=CCN(CC#N)CC=C | 101%
O=C1Nc2ccccc2/C1=C\c1nc(C2CCN(S(=O)(=O)c3ccc(F)cc3)CC2)n2ccccc12 | 70.8%
COc1ccc(Nc2nc(N)nc3c(=O)[nH]ccc23)cc1 | 113%
